27 compounds from PubChem BioAssay (EPA / NIEHS) can be followed below.

Inconclusive results are not listed. Calls of active or inactive are those of the source. Rule for the calls: active = hit-call score of the fitted dose curve at least 0.9, where 1 is the maximum; inconclusive = response in the unintended direction; inactive = score below 0.9.

Sequence of Estrogen receptor (Homo sapiens) (P03372 whole entry, looked up, the tested form may be a part): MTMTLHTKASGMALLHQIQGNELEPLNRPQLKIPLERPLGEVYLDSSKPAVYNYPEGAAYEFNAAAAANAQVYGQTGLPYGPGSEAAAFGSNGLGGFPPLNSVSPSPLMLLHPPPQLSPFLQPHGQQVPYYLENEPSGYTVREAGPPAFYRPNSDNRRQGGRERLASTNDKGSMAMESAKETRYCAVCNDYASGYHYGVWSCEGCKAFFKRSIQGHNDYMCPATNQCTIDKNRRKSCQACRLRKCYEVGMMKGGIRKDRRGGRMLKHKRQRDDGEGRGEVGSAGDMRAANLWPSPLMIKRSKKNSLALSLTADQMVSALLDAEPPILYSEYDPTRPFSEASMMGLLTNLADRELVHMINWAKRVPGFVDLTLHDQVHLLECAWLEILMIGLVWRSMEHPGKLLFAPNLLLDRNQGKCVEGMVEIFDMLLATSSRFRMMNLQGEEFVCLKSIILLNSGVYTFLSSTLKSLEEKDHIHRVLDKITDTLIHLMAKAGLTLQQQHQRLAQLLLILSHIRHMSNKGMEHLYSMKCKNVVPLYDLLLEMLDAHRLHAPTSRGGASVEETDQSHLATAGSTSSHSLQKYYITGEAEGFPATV

The experiment has as its target Estrogen receptor (Homo sapiens) (UniProt P03372). Briefly: OT_ER_ERaERa_0480: Odyssey Thera (OT) 8-hour HEK293T Protein-Complementation Assay for Estrogen Receptor-alpha/-alpha Homodimer (AID 2283351).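 Note: rise in fluorescence from reassembled reporter fragments on ERα LBD homodimer in nucleus or whole cell.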 Put shortly: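 The readout is complementation of fragments fused to the human ER alpha ligand-binding domain (aa 310-547), stably expressed in HEK293T cells. After 8 h of exposure, the increase in nuclear/cytoplasmic fluorescence was measured by laser scanning cytometry and fitted relative to DMSO.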
As for `CC(C)(C)C1CCC(=O)CC1`, the compound was classed as inactive.

In the case of `CN(C)Cc1cc(CN(C)C)c(O)c(CN(C)C)c1`, the result was inactive. In the case of `CCCCCC(=O)OCC`, the call was inactive. Same read-out and setting: for `CCCCC(C=O)CC` (configuration not stated) the value was “inactive”. Still for that read-out and setting: for `O=C(O)c1ccc2c(c1)C(=O)OC2=O` the value was “inactive”; for `CCCC(CC)c1ccccc1` (configuration not stated), “inactive”. For the compound `CCCCC(CC)COS(=O)(=O)O` (configuration not stated), the compound was called inactive. On the same count and under the same terms, for `O=C(O)/C=C/c1ccccc1` the value was “inactive”.

Turning to `C=CCOC(=O)c1ccc(C(=O)OCC=C)c(C(=O)OCC=C)c1`, the outcome was inactive.

`c1ccc(Nc2cccc3ccccc23)cc1`: the AC50 (commonly the midpoint of the concentration-response curve, whichever way the signal moves) was 35.2 µM (active). In the case of `O=c1c(O)c(-c2ccc(O)cc2O)oc2cc(O)cc(O)c12`, the result was inactive. On the same count and under the same terms, the entry for `Nc1ccc(C(=O)O)cc1` is “inactive”. `CCCCC(CC)COC(=O)/C=C/c1ccc(OC)cc1` (configuration not stated): the compound was classed as inactive. On the same count and under the same terms, the entry for `C[Si]1(C)O[Si](C)(C)O[Si](C)(C)O[Si](C)(C)O[Si](C)(C)O1` is “inactive”. With `O=C(Nc1ccccc1)c1cc(Cl)ccc1O`, the result was inactive. Consider `CC(C)c1cc(C(C)C)cc(C(C)C)c1`, for which the compound was called inactive.

Consider `C1CNCCN1`, for which the outcome was inactive. On to `O=S(=O)(O)c1ccc(N=Nc2c(O)ccc3ccccc23)cc1`, for which the compound was called inactive. For `Cc1ccc(C)c(OCCCC(C)(C)C(=O)O)c1`, the outcome was inactive. With `CCCCC/C=C\C/C=C\CCCCCCCC(=O)O`, the compound was classed as inactive. `CCCCCCCCCCCCc1ccc(O)cc1`: the AC50 was 2.48 µM (active).

Regarding `CCCCCCO`, the outcome was inactive. On the same count and under the same terms, for `CCCC=C(C=O)CC` the value was “inactive”. For `CCCCCCCCCC(C)=O`, the concentration at half-maximal activity (AC50) was 68.5 µM (active). As for `CCCCC(=O)O`, the compound was called inactive.

In the case of `CCOC(=O)c1ccc(C)cc1`, the compound was called inactive. The same measure, in the same setting: for `CCCCCC[C@@H](O)C/C=C\CCCCCCCC(=O)OCC(O)CO` (some centres not stated) the value was “inactive”.
